From PubChem
Rv3671c protease: inhibitors of M. tuberculosis serine protease Rv3671c; inhibition, % at 5.96 µM; 320,000 compounds, 0.048% hits; AID 2606; in the data active = inhibition above about 38%;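 note: extracellular domain of Rv3671c used as enzyme; 0% = enzyme with DMSO and 100% = no enzyme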
UGM FP inh: inhibitors of M. tuberculosis UDP-galactopyranose mutase; purified UGM, fluorescence polarization probe displacement; inhibition, % at 10 µM; AID 504406; 320,000 compounds, 0.06% hits; in the data active = inhibition above about 10%, passing the limit was not always enough
Target sequence (P9WIQ1 whole entry, looked up): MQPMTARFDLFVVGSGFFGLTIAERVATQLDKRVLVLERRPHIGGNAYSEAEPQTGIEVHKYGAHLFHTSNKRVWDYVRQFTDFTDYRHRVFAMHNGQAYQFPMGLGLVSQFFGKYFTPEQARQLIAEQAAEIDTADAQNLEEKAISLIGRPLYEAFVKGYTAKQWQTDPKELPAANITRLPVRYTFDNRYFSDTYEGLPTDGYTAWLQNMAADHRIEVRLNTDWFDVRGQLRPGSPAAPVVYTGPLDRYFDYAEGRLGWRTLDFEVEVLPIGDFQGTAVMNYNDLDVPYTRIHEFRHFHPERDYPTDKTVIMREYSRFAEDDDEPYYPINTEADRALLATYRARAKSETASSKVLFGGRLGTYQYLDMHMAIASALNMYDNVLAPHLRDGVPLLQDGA
PriA SSB inh: blocks PriA binding to SSB C-terminal tail. inhibition, % at 33 µM. 430,000 compounds, 0.6% hits. AlphaScreen SSBct-PriA binding, biotinylated peptide; in the data active = inhibition mostly above about 37%, no sharp cut-off; inactive = mostly below about 20%;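 note: plate controls were negative control peptide for no effect and reference peptide for full effect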
RecA intein inh: inhibitors of M. tuberculosis RecA intein splicing; P9WHJ3; AID 2221; 290,000 compounds, 0.75% hits; cell-free RecA intein splicing, fluorescence; inhibition, % (no concentration beside the values); in the data active = inhibition above about 30%;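 note: 0% = vehicle wells and 100% = reference inhibitor control wells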
Mtb bLac sens: beta-lactam sensitization of Mtb H37Rv; M. tuberculosis H37Rv growth with meropenem, percent inhibition; inhibition, % at 25 µM; 330,000 compounds, 0.27% hits; call rule not given here;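 note: growth measured after seven days incubation then overnight dye step; 0% = bacteria only wells and 100% = bacteria with antibiotic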
* hit, by the source's call; · = not tested or not shown; ! = not confirmed by another sample. Rows were chosen to be rich in hits. Some 1.1% of all compounds tested hit in one or more screens of this group.

SMILES	Rv3671c protease	UGM FP inh	PriA SSB inh	RecA intein inh	Mtb bLac sens
Cc1ccc(-c2csc(NNC3=NCCCCC3)n2)cc1	·	·	62.0*	·	·
CCCN1CCCc2cc(CCNC(=O)COc3ccc(C)cc3)ccc21	·	·	64.3	·	·
CCCCC(Sc1ccc2nnc(-c3ccc(OC)c(OC)c3)n2n1)C(=O)O (stereo unspecified)	·	·	-9.0	·	·
O=C(COc1ccc(F)cc1)Nc1nc(-c2ccccn2)cs1	-14.6	3.4	58.2*	-0.2	90.1
CCCc1[nH]nc2c1C(c1ccc(OCCN3CCOCC3)c(OCC)c1)C(C#N)=C(N)O2 (stereo unspecified)	-3.0	-0.8	-1.2	44.4*	6.5
COCCNC(=O)Cn1cc(/C=C2\C(=O)NC(=O)N(c3cccc(C)c3C)C2=O)c2ccccc21	-3.8	2.4	-12.2	-0.2	-1.4
O=C(NCCn1ccnc1-c1ncccn1)c1ccccc1Cl	·	·	78.0*	·	·
COC(=O)c1ccc(NC(=O)Cn2nc(-c3ccccc3)c3sc(N4CCCC4)nc3c2=O)cc1	·	·	-15.0	·	·
COC(=O)c1ccc2c(=O)n(Cc3ccc(F)cc3)c(N3CCN(c4ccccn4)CC3)nc2c1	·	·	6.0	·	·
O=C(CSc1nc2c(cnn2-c2ccc(Cl)cc2)c(=O)[nH]1)Nc1ccc(F)cc1F	·	·	5.0	·	·
CCCCC(=O)OCC(=O)C1(O)Cc2c(O)c3c(c(O)c2C(OC2CC(NC(=O)C(F)(F)F)C(O)C(C)O2)C1)C(=O)c1c(OC)cccc1C3=O (stereo unspecified)	·	·	-11.3	·	·
COc1ccc(-c2csc(CN3CCN(C(=O)c4ccc(Br)o4)CC3)n2)cc1	·	·	44.0*	·	·
Cn1c(=O)c2c(ncn2CC(=O)NN=Cc2cn[nH]c2-c2ccc(F)cc2)n(C)c1=O	·	·	-3.1	·	·
O=C(NN=Cc1c(O)ccc2ccccc12)c1ccc[n+](CCO)c1	·	·	41.2*	·	·
Cc1ccccc1N=Nc1ccc(O)c2ncccc12	6.7	-1.1	56.9	1.4	85.2
O=c1c2c([nH]n1-c1ccccc1)CCSC2	4.3	-1.0	-3.8	62.9*	-2.0
CCNc1nn(CC(=O)Nc2ccccc2OCC)c(N)c1-c1nc(-c2ccccc2C)no1	·	·	-11.0	·	·
Oc1cccc(C=NNC(=S)NCCN2CCOCC2)c1O	·	·	58.2*	·	·
O=C(CSc1ncc(-c2ccc(Cl)c(Cl)c2)n1-c1ccc(OC(F)F)cc1)N1CCCC1	·	·	38.0*	·	·
C#CCSc1nnnn1-c1ccc(Br)c(C)c1	3.5	-3.0	82.6*	3.1	-2.5
COC(=O)c1ccc2c(c1O)C(=O)c1ccccc1C2=O	-3.0	-0.3	35.0	44.4*	100.1
O=C(Oc1ccc(-c2nnco2)cc1)c1ccco1	0.6	2.0	-13.6	46.8*	1.2
O=C(NCc1ccc2c(c1)OCO2)C12CN(Cc3ccccc3)CC1C(c1cccc([N+](=O)[O-])c1)=NO2 (stereo unspecified)	-6.7	3.1	42.8*	9.5	7.1
CCOc1ccccc1C(=O)NCCCCNC(=O)c1ccccc1OCC	3.4	0.0	2.6	0.0	6.1
COCCN1CCCc2ccc(NC(=O)c3cc(C)cc(C)c3)cc21	·	·	62.0*	·	·
SMILES	Rv3671c protease	UGM FP inh	PriA SSB inh	RecA intein inh	Mtb bLac sens
Cc1ccc(S(=O)(=O)CCc2nnc(NC(=O)c3ccccn3)s2)cc1	-11.9	0.2	85.5*	-0.6	88.4
CCCN(CCC)S(=O)(=O)c1ccc(C(=O)NCc2n[nH]c(=S)n2-c2ccc(Cl)c(Cl)c2)cc1	1.8	-0.4	44.6*!	·	-1.8
CCCCCCn1c(N2CCC(C(N)=O)CC2)nc2c1c(=O)[nH]c(=O)n2C	10.8	0.3	-13.8	3.1	0.8
Cc1ccc(CNC(=O)C(=O)NCCc2ccoc2)cc1	·	·	-5.0	·	·
CC(C)C1C(C#N)=C(N)Oc2n[nH]c(C(C)(C)C)c21 (stereo unspecified)	2.4	-0.4	-2.3	·	2.4
Cc1ccc(-n2ncc3c(=O)[nH]c(SC/C=C/c4ccccc4)nc32)cc1	·	·	-3.0	·	·
CCOc1cc(C2C(C#N)=C(N)Oc3n[nH]c(-c4ccncc4)c32)cc([N+](=O)[O-])c1O (stereo unspecified)	-4.7	1.4	-8.3	12.2	4.3
COc1ccccc1C(=O)N1CCCC[C@H]1c1cc(C(N)=O)n[nH]1	·	·	-5.0	·	·
Cc1c(Cl)cccc1S(=O)(=O)Nc1cnn([C@H]2CCOC2)c1	·	·	-3.0	·	·
CCOC(=O)/C(C#N)=C1/SC(CC)C(=O)N1c1ccc(Br)cc1 (stereo unspecified)	3.7	-0.2	6.9	4.5	-11.6
CCn1c(O)c(N=Nc2cccc(S(=O)(=O)N3CCOCC3)c2)c(=O)n(CC)c1=S	2.3	-0.8	-3.7	59.0*	-1.0
COc1cccc(C(=O)N2CCN(c3ccc(-c4ccccn4)nn3)CC2)c1OC	·	·	94.0*	·	·
O=C1CN(C(=O)C2CN(C(=O)c3c[nH]c4ccccc34)C2)CCN1	·	·	-7.0	·	·
O=c1oc(-c2ccccc2Cl)nc2ccsc12	8.5	0.1	4.8	35.3*	96.6
O=C(COc1ccc(Cl)cc1)N1CCN(c2ccc3nncn3n2)CC1	·	·	-7.0	·	·
Cc1ccc(NC(=O)CCC(=O)NNC(=O)COc2ccc([N+](=O)[O-])cc2)cc1C	-17.4	0.2	-4.9	-3.3	83.7
N#Cc1ccc(OC2CCN(C(=O)COc3ccc(Cl)cc3Cl)CC2)nc1	·	·	-27.0	·	·
